# Sampled rows, rich in hits. Any-hit rate of the full collection: about 6.2%.
# AHR act: activates the human aryl hydrocarbon receptor | AID 2796 | AHR-responsive luciferase reporter cells, luminescence | activation, % at 5 µM | P35869 | 320,000 compounds, 2.5% hits; in the data active means activation above about 47%;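 further: 0% = vehicle wells and 100% = reference agonist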
# Target sequence (P35869 whole entry, looked up): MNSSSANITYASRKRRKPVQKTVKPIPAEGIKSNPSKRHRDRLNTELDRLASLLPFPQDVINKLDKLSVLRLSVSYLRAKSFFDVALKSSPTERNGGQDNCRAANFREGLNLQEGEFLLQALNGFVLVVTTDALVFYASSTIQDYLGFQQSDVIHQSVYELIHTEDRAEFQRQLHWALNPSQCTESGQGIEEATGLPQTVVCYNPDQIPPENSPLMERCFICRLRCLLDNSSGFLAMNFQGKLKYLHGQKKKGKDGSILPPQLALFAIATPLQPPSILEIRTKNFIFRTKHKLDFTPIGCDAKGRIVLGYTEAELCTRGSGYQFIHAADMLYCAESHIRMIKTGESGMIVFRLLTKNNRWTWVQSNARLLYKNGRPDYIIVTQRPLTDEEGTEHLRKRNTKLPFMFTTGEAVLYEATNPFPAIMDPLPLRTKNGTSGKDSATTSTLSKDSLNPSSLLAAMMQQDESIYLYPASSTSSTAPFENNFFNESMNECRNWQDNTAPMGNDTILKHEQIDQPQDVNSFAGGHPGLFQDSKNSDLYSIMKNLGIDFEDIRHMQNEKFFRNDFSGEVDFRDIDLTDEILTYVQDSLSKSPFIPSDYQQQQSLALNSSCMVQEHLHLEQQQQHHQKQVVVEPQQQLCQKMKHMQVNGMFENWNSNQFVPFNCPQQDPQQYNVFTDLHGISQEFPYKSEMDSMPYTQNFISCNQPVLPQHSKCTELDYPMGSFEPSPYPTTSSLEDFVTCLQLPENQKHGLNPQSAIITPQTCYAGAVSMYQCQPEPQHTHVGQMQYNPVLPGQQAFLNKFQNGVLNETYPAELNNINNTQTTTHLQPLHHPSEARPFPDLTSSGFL
# GRIN3A LBD mod: NR3A (human) ligand-binding domain modulation. NR3A LBD differential scanning fluorimetry, Tm shift; 0% = protein alone, 100% = glycine-bound protein. 340,000 compounds, 2.5% hits. Tm shift relative to glycine control, % at 25 µM. AID 1259313;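 active means melting temperature shift of at least 10% of the positive control shift, at one fixed dose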
# SUMO Mot1 rescue: SUMOylation pathway inhibition by Mot1-301 growth rescue; S. cerevisiae Mot1-301 growth rescue, ATP luminescence, 38.5C; percent above DMSO median, 100 means doubled; growth rescue, % at 18.8 µM; 320,000 compounds, 1% hits; AID 2716;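 active means every valid replicate shows activation above 250% relative to neutral control wells; inactive means the rest, any valid replicate at or below 250%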;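 further: OY570 slx delta 5 strain wells were the positive control but not used for scaling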
# AI-2 QS modul: Vibrio harveyi AI-2 quorum sensing modulation; Vibrio harveyi JMH597 AI-2 luminescence/OD600 ratio, 9 h; active compounds read low; strain lacks LuxN and CqsS sensors; 0 = neutral-control median; AID 2094; activity change, % at 7.5 µM; 300,000 compounds, 0.4% hits; in the data active means activity change below about -75%, passing the limit was not always enough;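 further: luminescence divided by OD600 gain over 9 h not by final OD600 alone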
# NTR1 agonist: agonists of human neurotensin receptor NTR1 | NTR1-U2OS beta-arrestin-GFP spot imaging, agonist mode | activation, % at 20 µM | 330,000 compounds, 0.17% hits | AID 493036;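 active means activation at or above 40% of the spot to cytoplasm intensity ratio, with at least 20 cells analyzed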;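 further: 0% = DMSO without peptide and 100% = 100 nM NTR1 peptide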
# H9c2 protect: modulators protecting cardiomyocytes from myocardial damage; 360,000 compounds, 0.63% hits; protection from H2O2 cell death, % at 20 µM; H9c2 cardiomyocytes, H2O2 injury protection, ATPLite, 2 h; AID 588492;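 active means compounds giving at least 50% protection of heart cells from peroxide-induced death in the single-dose screen, raw or plate-pattern-corrected value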;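 further: 0% = DMSO wells with peroxide and 100% = DMSO wells without peroxide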
# Yeast Mot1 SUMO: yeast SUMO pathway inhibition in dose response; shares compounds with SUMO Mot1 rescue; S. cerevisiae Mot1-301 galactose growth, ATP luminescence, 24 h; -100 = growth of slx-deleted rescue strain; growth activity, percent, % at 42 µM; 2,300 tested, under 10 active;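 active means Signal drops as the depositor expects, and the fitted half-maximal dose is no more than ten times the top valid tested dose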;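 further: more negative values mean stronger growth rescue toward the control strain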
# AHR act cf: human AHR activation, confirmation. shares compounds with AHR act. human cells, AHR-responsive luciferase reporter, luminescence. activation, % at 9 µM. 2,300 compounds, 87% hits. AID 2845; in the data active means activation above about 49%;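 further: HepG2 hepatoma cells carrying a DRE-driven firefly luciferase reporter; 0% = vehicle wells and 100% = reference agonist wells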
# PXR counter: PXR activation, counter-screen for AHR activators; activation, % at 11.6 µM; shares compounds with AHR act; 2,300 compounds, 88% hits; cell-based PXR reporter, luciferase luminescence; AID 434939; in the data active means activation above about 11%;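 further: human hepatoma DPX-2 cells expressing full-length human PXR; 0% = DMSO and 100% = reference agonist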
# The depositor's hits bear a star; . = no result given; + = active, no number.
SMILES,AHR act,GRIN3A LBD mod,SUMO Mot1 rescue,AI-2 QS modul,NTR1 agonist,H9c2 protect,Yeast Mot1 SUMO,others
COc1ccc([N+](=O)[O-])cc1N/C(=N/S(=O)(=O)c1ccccc1)c1ccccc1,113*,3,-11,17,1,-1,.,AHR act cf=84*;PXR counter=133*
Cc1nn(-c2ccccc2)c(C)c1/C=N/Nc1nc2ccccc2[nH]1,181*,-8,-10,15,1,-4,.,AHR act cf=34;PXR counter=26*
COc1ccccc1/C=N/NC(=S)NCc1ccco1,33,0,-6,10,4,-5,.,
Cc1cccc(C(=O)N=c2sccn2C)c1[N+](=O)[O-],99*,2,8,29,-1,1,.,AHR act cf=82*;PXR counter=142*
COc1ccccc1NC(=S)N=Nc1c(O)[nH]c2ccc(Br)cc12,21,8,-8,39,10,4,.,
CC(C)CNC(=O)c1oc2ccccc2c1COc1ccccc1,6,-6,52,-4,-2,-3,.,
CC(=O)Nc1c(C(=O)c2ccc(F)cc2)oc2ccccc12,155*,-1,-11,8,0,-3,.,AHR act cf=126*;PXR counter=39*
CC(=O)Nc1cc(-c2ccc(Cl)cc2)[nH]n1,95*,1,-26,5,0,-2,.,AHR act cf=160*
O=C(Cn1[nH]c(=O)c2ccccc2c1=O)OCC(=O)c1ccccc1Cl,-2,0,-13,.,0,22,.,
Cc1cc(=O)[nH]c(SCC(=O)c2ccc(O)c(O)c2)n1,-1,-1,-1,7,2,3,.,
O=C1c2cccc3c(N4CCCCC4)ccc(c23)C(=O)N1CCO,7,2,424*,9,-2,-16,1,
CC(C)Cn1c(/C=C/c2ccccc2)nc2ccccc21,84*,-2,93,5,1,-14,.,AHR act cf=119*;PXR counter=68*
O=C(CSc1nccc(=O)[nH]1)c1cc2ccccc2o1,21,2,586*,3,0,-2,0,
O=C(NCC1OCCc2ccccc21)c1ccco1 (stereo not given),86*,4,-10,19,1,5,.,AHR act cf=129*;PXR counter=14*
COc1ccc(S(=O)(=O)N2CCOCC2)cc1NC(=O)CCOc1ccc(C(C)(C)C)cc1,.,-7,.,.,2,-15,.,
CN1OC[C@@H]2CN[C@H](c3ccc(-c4cccc(F)c4)cc3)C[C@@H]21,.,.,.,.,.,6,.,
CC(=O)Nc1cccc(-c2ccnc3c2CC(C)(C(=O)NCc2ccc(F)c(F)c2)O3)c1 (stereo not given),.,.,.,.,.,10,.,
CCC(=O)Nc1ccc(S(=O)(=O)NCc2ccco2)cc1,24,1,659*,38,1,-2,1,
COc1ccc2c(c1)[C@H]1[C@H](CO2)[C@H](c2ccccc2)[C@]2(C)C(=O)Nc3ccc(C)cc3C(=O)N12,-1,3,598*,.,-1,-2,-1,
O=C(N/N=C/c1ccccn1)NC12CC3CC(CC(C3)C1)C2,4,0,612*,7,1,4,1,
COc1ccc2c(c1)C(=O)N1[C@H]3c4cc(C)ccc4OC[C@@H]3[C@H](c3ccccc3)[C@]1(C)C(=O)N2,2,-2,37,.,-4,-2,.,
COc1ccc(NC(=O)/C(N=Nc2ccc(Cl)c(S(=O)(=O)Nc3ccc(Cl)cc3)c2)=C(\C)O)cc1,1,-1,-5,.,1,-14,.,
COc1ccc(/C=C/c2c(-c3ccc(OC)cc3)sc3ccc(N4CCOCC4)cc23)cc1,25,0,4,5,3,0,.,
C/C(=N\N1CCN(Cc2ccccc2Cl)CC1)c1ccc([N+](=O)[O-])cc1,-1,1,832*,-5,0,2,1,
O=C(Cn1nnc(-c2ccccc2)n1)OCc1ccccc1,-1,-1,14,-11,0,-2,.,
SMILES,AHR act,GRIN3A LBD mod,SUMO Mot1 rescue,AI-2 QS modul,NTR1 agonist,H9c2 protect,Yeast Mot1 SUMO,others
COc1ccc(CN2C(=O)C(CC(=O)NC3CCCC3)CC(C(=O)N(C)C)=C2C)cc1 (stereo not given),.,.,.,.,.,9,.,
COCC(=O)Nc1c(C(=O)Nc2ccc3c(c2)OCO3)oc2ccccc12,134*,-1,415*,23,3,5,-1,AHR act cf=100*;PXR counter=48*
COc1ccc(C(=O)N/C(=C\c2cn(C)c3ccccc23)C(=O)OCCN(C)C)cc1,100*,2,507*,13,0,9,0,AHR act cf=109*;PXR counter=94*
c1ccc2nc3c(nc2c1)OCC1CCCCN31 (stereo not given),102*,0,360*,17,0,-2,0,AHR act cf=104*;PXR counter=46*
ON=Cc1ccnc2ccccc12,.,.,.,.,.,0,.,
CN1C(=O)c2ccc(NC(=S)NC(=O)C(C)(C)C)cc2C1=O,2,-2,439*,3,0,0,0,
CCN1CCN(C(=S)NC(=O)c2cccs2)CC1,2,2,3,25,-1,4,.,
CCc1ccc2nc(-c3cccc(C)c3)nc(SCC(=O)NCC3CCCO3)c2c1 (stereo not given),2,-4,404*,13,-2,-4,0,
CC(C)CCn1c(=O)c2ccccc2c2ccccc2c1=O,2,-14,+,12,6,-13,0,
COc1cc(OC)c(C(=O)Nc2cccnc2)cc1OC,2,-1,91,35,0,10,.,
Cc1c(N/N=C(\C#N)C(=O)c2ccccc2)c(=O)n(-c2ccccc2)n1C,.,-5,.,54,.,20,.,
COc1ccc(CCNC(=O)C2(C)CCC(=O)N2Cc2ccc(C)cc2)cc1OC (stereo not given),2,0,-12,16,-1,0,.,
O=c1c2ccccc2ncn1Cc1ccc(Cl)cc1,3,0,987*,5,0,2,0,
CNC(=O)/C(C#N)=C1\SC(Cc2ccc(F)cc2)C(=O)N1c1ccccc1C (stereo not given),0,-3,-23,13,-1,-1,.,
C=CCOC(=O)C(C#N)c1nc2ccccc2nc1N1CCN(Cc2ccccc2)CC1 (stereo not given),4,-1,501*,12,3,-1,0,

# Assay outcomes deposited in PubChem BioAssay by several laboratories.
